{"source": "paper PMC7862700", "about": "“An all-to-all approach to the identification of sequence-specific readers for epigenetic DNA modifications on cytosine”", "experiment_in_all_cases": "DAPPL (digital affinity profiling via proximity ligation, sequencing); 10 mM Tris-HCl pH 7.5, 50 mM NaCl, 1 mM DTT, 4% glycerol, room temperature, 30 min; GST-TFs on glutathione beads, 16-mer random dsDNA library, 0.1% formaldehyde crosslink after washing; high values mean tight binding", "conditions_in_all_cases": "protein: recombinant; tags: N-terminal GST; dsDNA, one strand shown", "key": {"ELK4": {"biological_target": "T1, ELK4 (Homo sapiens, UniProt P28324-2 1-405)", "T1 sequence": "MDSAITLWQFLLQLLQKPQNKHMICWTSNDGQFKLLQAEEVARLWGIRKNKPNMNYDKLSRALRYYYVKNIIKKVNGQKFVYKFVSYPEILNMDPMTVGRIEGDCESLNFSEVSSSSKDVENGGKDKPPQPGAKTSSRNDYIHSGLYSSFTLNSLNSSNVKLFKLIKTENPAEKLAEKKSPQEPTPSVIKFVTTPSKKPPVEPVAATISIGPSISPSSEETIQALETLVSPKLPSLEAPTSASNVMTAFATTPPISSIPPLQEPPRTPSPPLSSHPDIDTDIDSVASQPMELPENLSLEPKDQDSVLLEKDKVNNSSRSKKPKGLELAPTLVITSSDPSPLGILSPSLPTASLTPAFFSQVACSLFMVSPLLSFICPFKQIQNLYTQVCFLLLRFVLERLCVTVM", "summary_of_the_method": "(§1)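 GST fusions of human transcription factors were expressed in yeast and captured with glutathione beads. Once given DNA barcodes and pooled alongside a tag-only sample, they were incubated for 30 min at room temperature with 200 nmole of a random double-stranded 16-mer DNA library in Tris/NaCl/DTT/glycerol buffer, then washed, crosslinked (0.1% formaldehyde), proximity-ligated, PCR-amplified and sequenced on an Illumina NextSeq500. The binding signal of each hexamer is its read frequency for a factor divided by its frequency for the tag-only sample.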"}, "ELF3": {"biological_target": "T2, ELF3 (Homo sapiens, UniProt P78545 1-371)", "T2 sequence": "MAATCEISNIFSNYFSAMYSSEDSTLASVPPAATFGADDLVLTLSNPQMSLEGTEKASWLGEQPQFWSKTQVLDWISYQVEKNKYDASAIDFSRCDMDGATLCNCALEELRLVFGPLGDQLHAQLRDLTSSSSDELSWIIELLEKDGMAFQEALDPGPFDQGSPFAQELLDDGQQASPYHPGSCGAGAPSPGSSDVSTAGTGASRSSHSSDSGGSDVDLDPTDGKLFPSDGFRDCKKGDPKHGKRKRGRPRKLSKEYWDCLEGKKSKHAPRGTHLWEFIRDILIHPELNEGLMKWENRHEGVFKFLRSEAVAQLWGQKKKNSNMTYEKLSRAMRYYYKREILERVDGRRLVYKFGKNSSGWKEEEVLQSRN", "summary_of_the_method": "as §1"}, "ETV1": {"biological_target": "ETV1 (Homo sapiens, UniProt P50549 1-477)", "sequence (P50549 whole entry)": "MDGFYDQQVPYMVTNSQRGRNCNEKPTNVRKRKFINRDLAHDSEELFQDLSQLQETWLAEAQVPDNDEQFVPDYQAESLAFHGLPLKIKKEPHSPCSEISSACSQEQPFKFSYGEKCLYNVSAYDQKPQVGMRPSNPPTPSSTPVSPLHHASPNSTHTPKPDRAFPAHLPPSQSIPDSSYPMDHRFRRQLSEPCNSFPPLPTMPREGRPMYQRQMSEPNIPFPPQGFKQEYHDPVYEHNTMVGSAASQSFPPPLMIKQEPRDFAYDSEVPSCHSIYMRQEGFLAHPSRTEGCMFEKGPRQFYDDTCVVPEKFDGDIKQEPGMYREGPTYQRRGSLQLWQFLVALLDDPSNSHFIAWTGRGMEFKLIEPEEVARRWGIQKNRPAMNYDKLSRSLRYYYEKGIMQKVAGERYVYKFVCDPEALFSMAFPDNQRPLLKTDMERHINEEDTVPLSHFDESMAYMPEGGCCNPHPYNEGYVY", "summary_of_the_method": "as §1"}, "ERF": {"biological_target": "T3, ERF (Homo sapiens, UniProt P50548 1-548)", "T3 sequence": "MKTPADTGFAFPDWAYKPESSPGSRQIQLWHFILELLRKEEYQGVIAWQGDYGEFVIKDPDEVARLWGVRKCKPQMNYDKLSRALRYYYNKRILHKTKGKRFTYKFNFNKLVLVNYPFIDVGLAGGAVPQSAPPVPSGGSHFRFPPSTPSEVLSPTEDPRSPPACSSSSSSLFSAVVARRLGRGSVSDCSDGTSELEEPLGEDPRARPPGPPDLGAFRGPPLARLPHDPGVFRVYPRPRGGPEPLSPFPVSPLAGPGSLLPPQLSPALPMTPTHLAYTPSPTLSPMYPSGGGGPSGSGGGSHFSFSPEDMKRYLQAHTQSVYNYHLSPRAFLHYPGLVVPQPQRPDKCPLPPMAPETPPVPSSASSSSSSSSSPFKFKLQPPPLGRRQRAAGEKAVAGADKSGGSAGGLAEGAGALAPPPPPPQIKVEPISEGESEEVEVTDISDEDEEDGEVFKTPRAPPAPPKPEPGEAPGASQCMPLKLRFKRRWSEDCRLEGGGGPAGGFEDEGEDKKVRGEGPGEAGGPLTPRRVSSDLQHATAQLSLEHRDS", "summary_of_the_method": "as §1"}, "ETV3L": {"biological_target": "T4, ETV3L (Homo sapiens, UniProt Q6ZN32 1-361)", "T4 sequence": "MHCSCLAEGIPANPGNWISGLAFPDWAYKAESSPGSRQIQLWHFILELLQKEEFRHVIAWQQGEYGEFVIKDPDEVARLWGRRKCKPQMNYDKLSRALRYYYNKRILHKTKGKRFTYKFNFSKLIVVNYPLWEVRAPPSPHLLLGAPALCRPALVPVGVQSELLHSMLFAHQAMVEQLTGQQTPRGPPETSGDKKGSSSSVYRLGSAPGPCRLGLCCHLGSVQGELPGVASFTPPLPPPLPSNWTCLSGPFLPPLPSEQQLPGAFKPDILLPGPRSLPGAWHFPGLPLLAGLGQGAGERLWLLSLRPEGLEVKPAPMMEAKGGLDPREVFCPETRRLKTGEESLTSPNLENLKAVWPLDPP", "summary_of_the_method": "as §1"}, "ETS2": {"biological_target": "T5, ETS2 (Homo sapiens, UniProt P15036 1-469)", "T5 sequence": "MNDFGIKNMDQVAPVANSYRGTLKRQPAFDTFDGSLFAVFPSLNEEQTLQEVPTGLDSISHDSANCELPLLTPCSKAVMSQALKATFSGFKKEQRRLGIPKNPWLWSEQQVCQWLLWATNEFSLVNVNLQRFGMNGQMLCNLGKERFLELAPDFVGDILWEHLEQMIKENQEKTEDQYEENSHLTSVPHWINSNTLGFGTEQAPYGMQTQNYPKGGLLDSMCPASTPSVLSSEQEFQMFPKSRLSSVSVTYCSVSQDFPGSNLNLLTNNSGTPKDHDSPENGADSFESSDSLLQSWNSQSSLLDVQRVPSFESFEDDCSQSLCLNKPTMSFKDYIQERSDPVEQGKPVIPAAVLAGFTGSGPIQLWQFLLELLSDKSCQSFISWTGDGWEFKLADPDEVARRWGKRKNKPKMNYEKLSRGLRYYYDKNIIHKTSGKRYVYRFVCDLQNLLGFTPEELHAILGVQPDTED", "summary_of_the_method": "as §1"}, "SPDEF": {"biological_target": "T6, SPDEF (Homo sapiens, UniProt O95238 1-335)", "T6 sequence": "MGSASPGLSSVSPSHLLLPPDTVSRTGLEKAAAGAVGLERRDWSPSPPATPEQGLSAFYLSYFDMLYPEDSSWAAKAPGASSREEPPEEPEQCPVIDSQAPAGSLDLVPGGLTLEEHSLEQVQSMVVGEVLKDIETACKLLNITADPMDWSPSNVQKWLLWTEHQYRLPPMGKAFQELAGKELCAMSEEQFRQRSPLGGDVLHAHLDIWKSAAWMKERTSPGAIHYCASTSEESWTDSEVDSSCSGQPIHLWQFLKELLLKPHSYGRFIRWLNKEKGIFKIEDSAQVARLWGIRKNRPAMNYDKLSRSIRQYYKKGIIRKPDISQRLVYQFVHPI", "summary_of_the_method": "as §1"}, "ETV7": {"biological_target": "T7, ETV7 (Homo sapiens, UniProt Q9Y603 1-341)", "T7 sequence": "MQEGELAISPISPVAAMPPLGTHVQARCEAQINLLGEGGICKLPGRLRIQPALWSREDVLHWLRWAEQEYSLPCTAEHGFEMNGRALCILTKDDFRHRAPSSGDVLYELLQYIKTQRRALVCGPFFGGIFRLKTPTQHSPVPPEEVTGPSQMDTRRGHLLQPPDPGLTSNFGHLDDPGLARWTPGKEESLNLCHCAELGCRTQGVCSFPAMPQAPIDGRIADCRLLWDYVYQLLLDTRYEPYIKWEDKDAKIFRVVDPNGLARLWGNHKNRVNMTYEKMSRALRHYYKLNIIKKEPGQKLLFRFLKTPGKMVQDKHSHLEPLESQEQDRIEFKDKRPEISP", "summary_of_the_method": "as §1"}, "ETV3": {"biological_target": "T8, ETV3 (Homo sapiens, UniProt P41162-2 1-143)", "T8 sequence": "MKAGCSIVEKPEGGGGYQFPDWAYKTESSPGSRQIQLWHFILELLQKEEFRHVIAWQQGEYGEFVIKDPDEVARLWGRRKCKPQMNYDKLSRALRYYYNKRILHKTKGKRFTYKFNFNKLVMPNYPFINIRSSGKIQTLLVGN", "summary_of_the_method": "as §1"}, "ETV6": {"biological_target": "ETV6 (Homo sapiens, UniProt P41212 1-452)", "sequence (P41212 whole entry)": "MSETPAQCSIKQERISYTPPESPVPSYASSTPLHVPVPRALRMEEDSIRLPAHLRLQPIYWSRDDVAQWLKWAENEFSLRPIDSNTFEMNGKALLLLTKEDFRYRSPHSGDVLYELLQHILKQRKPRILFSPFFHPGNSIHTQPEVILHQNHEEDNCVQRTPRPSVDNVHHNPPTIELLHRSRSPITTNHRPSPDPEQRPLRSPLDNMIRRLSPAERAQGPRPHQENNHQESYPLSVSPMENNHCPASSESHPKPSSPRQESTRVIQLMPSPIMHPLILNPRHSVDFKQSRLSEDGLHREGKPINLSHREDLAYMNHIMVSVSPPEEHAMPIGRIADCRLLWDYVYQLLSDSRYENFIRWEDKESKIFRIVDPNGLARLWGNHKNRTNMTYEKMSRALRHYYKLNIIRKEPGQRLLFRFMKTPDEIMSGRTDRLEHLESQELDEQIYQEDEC", "summary_of_the_method": "as §1"}}, "data": [{"sequence": "CAAACA", "values": [{"measurement": "binding signal", "setting": "ELK4", "result": "1.13 fold enrichment (6-mer frequency, TF over GST control)"}, {"measurement": "binding signal", "setting": "ELF3", "result": "1.21 fold enrichment (6-mer frequency, TF over GST control)"}, {"measurement": "binding signal", "setting": "ETV1", "result": "1.09 fold enrichment (6-mer frequency, TF over GST control)"}, {"measurement": "binding signal", "setting": "ERF", "result": "1.08 fold enrichment (6-mer frequency, TF over GST control)"}, {"measurement": "binding signal", "setting": "ETV3L", "result": "1.12 fold enrichment (6-mer frequency, TF over GST control)"}, {"measurement": "binding signal", "setting": "ETS2", "result": "1.16 fold enrichment (6-mer frequency, TF over GST control)"}, {"measurement": "binding signal", "setting": "SPDEF", "result": "1.12 fold enrichment (6-mer frequency, TF over GST control)"}, {"measurement": "binding signal", "setting": "ETV7", "result": "1.07 fold enrichment (6-mer frequency, TF over GST control)"}, {"measurement": "binding signal", "setting": "ETV3", "result": "1.13 fold enrichment (6-mer frequency, TF over GST control)"}, {"measurement": "binding signal", "setting": "ETV6", "result": "1.1 fold enrichment (6-mer frequency, TF over GST control)"}]}]}
